# Results published in the supplement of paper PMC10037445.
# In all, about 2,900 compounds were measured (“NF-kB SEAP reporter activity, fold change vs agonist alone”: median about 0.99, highest 2% from about 2.6 on). Only a selection was taken, and the highest values are over-represented in it overall.
# How the values were obtained:
# RAW-Dual [1] = assay: NF-kB SEAP reporter activity, fold change vs agonist alone; higher = enhanced NF-kB activity
# In short: (§1)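 Library stock was pin-tooled at 50 nL into 384-well plates of RAW-Dual macrophages (50,000 cells/well, DMEM), followed 1 h later by a PRR agonist, and the cells were kept at 37 °C, 5% CO2. Supernatant collected after 20 hours was read for IRF by QuantiLuc luminescence and for NF-κB by QuantiBlue absorbance at 620 nm. Reporter activity is fold change over agonist-alone wells, and a well counted as cytotoxic when its IncuCyte confluency was below 70% of agonist controls in both mask sets.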
# RAW-Dual [2] = assay: NF-kB SEAP reporter activity, fold change vs agonist alone; cytotoxicity flag (confluency mask): not cytotoxic; higher = enhanced NF-kB activity
# In short: as §1
# RAW-Dual [3] = assay: NF-kB SEAP reporter activity, fold change vs agonist alone; cytotoxicity flag (confluency mask): cytotoxic (confluency <70% of control); higher = enhanced NF-kB activity
# In short: as §1
# [4] = library stock concentration (final ~1000-fold dilution): 10 mM, cytotoxicity flag (confluency mask): not cytotoxic, agonist: Imiquimod (TLR7) […]
# [5] = library stock concentration (final ~1000-fold dilution): 10 mM, cytotoxicity flag (confluency mask): not cytotoxic, agonist: MPLA (TLR4) […]
# [6] = agonist: ODN 1826 (TLR9) 0.5 ug/mL
# [7] = agonist: Pam2CSK4 (TLR2/6) 0.1 ug/mL
# [8] = agonist: Pam3CSK4 (TLR2/1) 0.1 ug/mL
structure (smiles),measurement,setting,value
Nc1ncn(C2CC(O)C(CO)O2)c(=O)n1 (stereo unspecified),NF-kB SEAP reporter activity,RAW-Dual [1]; [4],1.58
same,NF-kB SEAP reporter activity,RAW-Dual [1]; [5],1.38
Nc1ncn(C2OC(CO)C(O)C2O)c(=O)n1 (stereo unspecified) (library stock concentration (final ~1000-fold dilution): 10 mM),NF-kB SEAP reporter activity,RAW-Dual [2]; agonist: LPS (TLR4) 0.1 ug/mL,1.06
same,NF-kB SEAP reporter activity,RAW-Dual [2]; [6],1.91
same,NF-kB SEAP reporter activity,RAW-Dual [2]; [7],0.631
same,NF-kB SEAP reporter activity,RAW-Dual [2]; [8],0.71
Nc1ccn(C2OC(CO)C(O)C2O)c(=O)n1 (stereo unspecified) (library stock concentration (final ~1000-fold dilution): 10 mM water),NF-kB SEAP reporter activity,RAW-Dual [2]; agonist: LPS (TLR4) 0.1 ug/mL,1.92
same,NF-kB SEAP reporter activity,RAW-Dual [2]; [6],1.7
same,NF-kB SEAP reporter activity,RAW-Dual [2]; [7],1.85
same,NF-kB SEAP reporter activity,RAW-Dual [2]; [8],1.83
Nc1ccn(C2OC(CO)C(O)C2O)c(=O)n1 (stereo unspecified),NF-kB SEAP reporter activity,"RAW-Dual [1]; library stock concentration (final ~1000-fold dilution): 10 mM water, cytotoxicity flag (confluency mask): not cytotoxic, agonist: Imiquimod (TLR7) […]",1.46
same,NF-kB SEAP reporter activity,"RAW-Dual [1]; library stock concentration (final ~1000-fold dilution): 10 mM water, cytotoxicity flag (confluency mask): not cytotoxic, agonist: MPLA (TLR4) […]",1.33
Nc1ncn(C2OC(CO)C(O)C2O)c(=O)n1 (stereo unspecified),NF-kB SEAP reporter activity,RAW-Dual [1]; [4],2.59
same,NF-kB SEAP reporter activity,RAW-Dual [1]; [5],2.47
Nc1ncn(C2CC(O)C(CO)O2)c(=O)n1 (stereo unspecified) (library stock concentration (final ~1000-fold dilution): 10 mM),NF-kB SEAP reporter activity,RAW-Dual [2]; agonist: LPS (TLR4) 0.1 ug/mL,1.55
same,NF-kB SEAP reporter activity,RAW-Dual [2]; [6],1.41
same,NF-kB SEAP reporter activity,RAW-Dual [2]; [7],1.14
same,NF-kB SEAP reporter activity,RAW-Dual [2]; [8],1.26
O=C(O)CC(C(=O)O)N1C(=O)/C(=C2/C(=O)Nc3ccc(Br)cc32)SC1=S (stereo unspecified),NF-kB SEAP reporter activity,RAW-Dual [1]; [4],1.33
same,NF-kB SEAP reporter activity,RAW-Dual [1]; [5],1.72
O=C(O)CC(C(=O)O)N1C(=O)/C(=C2/C(=O)Nc3ccc(Br)cc32)SC1=S (stereo unspecified) (library stock concentration (final ~1000-fold dilution): 10 mM),NF-kB SEAP reporter activity,RAW-Dual [2]; agonist: LPS (TLR4) 0.1 ug/mL,0.98
same,NF-kB SEAP reporter activity,RAW-Dual [2]; [6],1.56
same,NF-kB SEAP reporter activity,RAW-Dual [2]; [7],1.02
same,NF-kB SEAP reporter activity,RAW-Dual [2]; [8],1.06
COc1ccccc1Oc1c(NS(=O)(=O)c2ccc(C(C)(C)C)cc2)nc(-c2ncccn2)nc1OCCO.O,NF-kB SEAP reporter activity,RAW-Dual [1]; [4],1.02
same,NF-kB SEAP reporter activity,RAW-Dual [1]; [5],1.1
COc1ccccc1Oc1c(NS(=O)(=O)c2ccc(C(C)(C)C)cc2)nc(-c2ncccn2)nc1OCCO.O (library stock concentration (final ~1000-fold dilution): 10 mM),NF-kB SEAP reporter activity,RAW-Dual [2]; agonist: LPS (TLR4) 0.1 ug/mL,1.15
same,NF-kB SEAP reporter activity,RAW-Dual [2]; [6],1.01
same,NF-kB SEAP reporter activity,RAW-Dual [2]; [7],1.06
same,NF-kB SEAP reporter activity,RAW-Dual [2]; [8],1.1
CC(C)OC(=O)CCC/C=C\CC1C(O)CC(O)C1CCC(O)CCc1ccccc1 (stereo unspecified),NF-kB SEAP reporter activity,RAW-Dual [1]; [5],1.43
CC(C)OC(=O)CCC/C=C\CC1C(O)CC(O)C1CCC(O)CCc1ccccc1 (stereo unspecified) (library stock concentration (final ~1000-fold dilution): 10 mM),NF-kB SEAP reporter activity,RAW-Dual [2]; agonist: LPS (TLR4) 0.1 ug/mL,1.4
same,NF-kB SEAP reporter activity,RAW-Dual [2]; [6],0.911
same,NF-kB SEAP reporter activity,RAW-Dual [2]; [7],1.1
same,NF-kB SEAP reporter activity,RAW-Dual [2]; [8],0.929
Cc1c[nH]c(C=C2C(=O)Nc3ccccc32)c1CCC(=O)O (library stock concentration (final ~1000-fold dilution): 10 mM),NF-kB SEAP reporter activity,RAW-Dual [2]; agonist: LPS (TLR4) 0.1 ug/mL,0.665
same,NF-kB SEAP reporter activity,RAW-Dual [2]; [6],0.926
same,NF-kB SEAP reporter activity,RAW-Dual [2]; [7],0.983
same,NF-kB SEAP reporter activity,RAW-Dual [2]; [8],0.647
COc1ccc(C(=C2C(=O)Nc3ccccc32)c2ccc(OC)cc2)cc1 (library stock concentration (final ~1000-fold dilution): 10 mM),NF-kB SEAP reporter activity,RAW-Dual [2]; agonist: LPS (TLR4) 0.1 ug/mL,1.04
same,NF-kB SEAP reporter activity,RAW-Dual [2]; [6],0.585
same,NF-kB SEAP reporter activity,RAW-Dual [2]; [7],0.692
same,NF-kB SEAP reporter activity,RAW-Dual [2]; [8],0.323
Cc1c[nH]c(C=C2C(=O)Nc3ccccc32)c1CCC(=O)O,NF-kB SEAP reporter activity,RAW-Dual [1]; [4],0.662
same,NF-kB SEAP reporter activity,RAW-Dual [1]; [5],0.848
COc1cc(OC)c(/C=C2/C(=O)Nc3ccccc32)c(OC)c1 (library stock concentration (final ~1000-fold dilution): 10 mM),NF-kB SEAP reporter activity,RAW-Dual [2]; agonist: LPS (TLR4) 0.1 ug/mL,3.21
same,NF-kB SEAP reporter activity,RAW-Dual [2]; [6],2.56
same,NF-kB SEAP reporter activity,RAW-Dual [2]; [7],1.33
same,NF-kB SEAP reporter activity,RAW-Dual [2]; [8],1.92
COc1cc(OC)c(/C=C2/C(=O)Nc3ccccc32)c(OC)c1,NF-kB SEAP reporter activity,RAW-Dual [1]; [4],1.62
same,NF-kB SEAP reporter activity,RAW-Dual [1]; [5],1.67
COc1ccc(C(=C2C(=O)Nc3ccccc32)c2ccc(OC)cc2)cc1,NF-kB SEAP reporter activity,RAW-Dual [1]; [4],0.748
same,NF-kB SEAP reporter activity,RAW-Dual [1]; [5],0.978
NC(N)=NCCCC(N)C(=O)NC(CCCN=C(N)N)C(=O)N1CCCC1C(=O)N1CC(O)CC1C(=O)NCC(=O)NC(Cc1cccs1)C(=O)NC(CO)C(=O)N1Cc2ccccc2CC1C(=O)N1C(C(=O)NC(CCCN=C(N)N)C(=O)O)CC2CCCCC21 (stereo unspecified) (library stock concentration (final ~1000-fold dilution): 2 mM water),NF-kB SEAP reporter activity,RAW-Dual [2]; agonist: LPS (TLR4) 0.1 ug/mL,0.985
same,NF-kB SEAP reporter activity,RAW-Dual [2]; [6],1.06
same,NF-kB SEAP reporter activity,RAW-Dual [2]; [7],1.1
same,NF-kB SEAP reporter activity,RAW-Dual [2]; [8],0.962
NC(N)=NCCCC(N)C(=O)NC(CCCN=C(N)N)C(=O)N1CCCC1C(=O)N1CC(O)CC1C(=O)NCC(=O)NC(Cc1cccs1)C(=O)NC(CO)C(=O)N1Cc2ccccc2CC1C(=O)N1C(C(=O)NC(CCCN=C(N)N)C(=O)O)CC2CCCCC21 (stereo unspecified),NF-kB SEAP reporter activity,"RAW-Dual [1]; library stock concentration (final ~1000-fold dilution): 2 mM water, cytotoxicity flag (confluency mask): not cytotoxic, agonist: Imiquimod (TLR7) […]",0.945
same,NF-kB SEAP reporter activity,"RAW-Dual [1]; library stock concentration (final ~1000-fold dilution): 2 mM water, cytotoxicity flag (confluency mask): not cytotoxic, agonist: MPLA (TLR4) […]",1.05
CC12CC(O)C3CC1(O[C@@H]1O[C@H](CO)[C@@H](O)[C@H](O)[C@H]1O)C3(COC(=O)c1ccccc1)C(=O)O2 (stereo partly specified) (library stock concentration (final ~1000-fold dilution): 10 mM),NF-kB SEAP reporter activity,RAW-Dual [2]; agonist: LPS (TLR4) 0.1 ug/mL,1.24
same,NF-kB SEAP reporter activity,RAW-Dual [2]; [6],1.12
same,NF-kB SEAP reporter activity,RAW-Dual [2]; [7],1.1
same,NF-kB SEAP reporter activity,RAW-Dual [2]; [8],1.06
CC12CC(O)C3CC1(O[C@@H]1O[C@H](CO)[C@@H](O)[C@H](O)[C@H]1O)C3(COC(=O)c1ccccc1)C(=O)O2 (stereo partly specified),NF-kB SEAP reporter activity,RAW-Dual [1]; [4],1.03
same,NF-kB SEAP reporter activity,RAW-Dual [1]; [5],1.03
CNCCCC1c2ccccc2C=Cc2ccccc21.Cl,NF-kB SEAP reporter activity,"RAW-Dual [1]; library stock concentration (final ~1000-fold dilution): 10 mM, cytotoxicity flag (confluency mask): cytotoxic (confluency <70% of control), agonist: Imiquimod (TLR7) […]",1.28
same,NF-kB SEAP reporter activity,"RAW-Dual [1]; library stock concentration (final ~1000-fold dilution): 10 mM, cytotoxicity flag (confluency mask): cytotoxic (confluency <70% of control), agonist: MPLA (TLR4) […]",1.62
CNCCCC1c2ccccc2C=Cc2ccccc21.Cl (library stock concentration (final ~1000-fold dilution): 10 mM),NF-kB SEAP reporter activity,RAW-Dual [3]; agonist: LPS (TLR4) 0.1 ug/mL,0.947
same,NF-kB SEAP reporter activity,RAW-Dual [3]; [6],0.644
same,NF-kB SEAP reporter activity,RAW-Dual [3]; [7],0.63
same,NF-kB SEAP reporter activity,RAW-Dual [3]; [8],0.687
O=C(CCNNC(=O)c1ccncc1)NCc1ccccc1,NF-kB SEAP reporter activity,RAW-Dual [1]; [4],0.939
same,NF-kB SEAP reporter activity,RAW-Dual [1]; [5],1
O=C(CCNNC(=O)c1ccncc1)NCc1ccccc1 (library stock concentration (final ~1000-fold dilution): 10 mM),NF-kB SEAP reporter activity,RAW-Dual [2]; agonist: LPS (TLR4) 0.1 ug/mL,0.997
same,NF-kB SEAP reporter activity,RAW-Dual [2]; [6],1.03
same,NF-kB SEAP reporter activity,RAW-Dual [2]; [7],0.962
same,NF-kB SEAP reporter activity,RAW-Dual [2]; [8],0.955
CCCCNc1ccc(C(=O)OCCN(C)C)cc1.Cl (library stock concentration (final ~1000-fold dilution): 10 mM),NF-kB SEAP reporter activity,RAW-Dual [2]; agonist: LPS (TLR4) 0.1 ug/mL,1.38
same,NF-kB SEAP reporter activity,RAW-Dual [2]; [6],0.759
same,NF-kB SEAP reporter activity,RAW-Dual [2]; [7],1.13
same,NF-kB SEAP reporter activity,RAW-Dual [2]; [8],1.17
